In the library only some 4.6% were active in any assay of this set; here they are far more common.
D1 ag: activates the human D1 dopamine receptor; 360,000 tested, 1% active; activation, % at 2 µM; P21728; HEK293 T-REx D1 cells, calcium flux, agonist mode
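Inducible HEK293 T-REx D1 cells, force-coupled to calcium signalling, were plated at 4000 cells/well with tetracycline and held overnight at 30 C. After no-wash calcium dye loading, compound-evoked calcium rise over 180 s flagged agonists.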
TRHR ag: agonists of human TRH receptor; P34981; TRHR cells, calcium flux fluo-8, FDSS agonist mode; 360,000 tested, 0.18% active; activation, % at 2 µM; AID 493084
Target sequence (P34981 whole entry, looked up): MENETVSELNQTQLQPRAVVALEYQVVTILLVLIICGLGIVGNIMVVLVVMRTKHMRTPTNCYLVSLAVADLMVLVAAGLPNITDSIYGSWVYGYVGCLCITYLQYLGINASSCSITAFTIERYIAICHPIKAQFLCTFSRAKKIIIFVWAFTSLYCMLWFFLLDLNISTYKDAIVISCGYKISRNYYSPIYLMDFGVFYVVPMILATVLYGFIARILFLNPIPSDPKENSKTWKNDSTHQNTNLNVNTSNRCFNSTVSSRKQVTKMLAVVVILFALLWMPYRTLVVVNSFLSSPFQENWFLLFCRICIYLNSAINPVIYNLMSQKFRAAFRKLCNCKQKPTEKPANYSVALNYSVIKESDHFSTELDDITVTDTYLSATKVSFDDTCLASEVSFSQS
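Steps: seed TRHR cells overnight; add fluo-8 no-wash Ca dye, RT 30 min–1.5 h; record 10 s baseline; pin-transfer compounds; monitor fluorescence 1 cycle/s for the agonist window. Calcium increases flag candidate agonists.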
D1 potentiator: enhances dopamine response at the human D1 receptor; P21728; HEK293 TREx D1 cells, calcium flux, dopamine EC20 potentiation; potentiation, % at 10 µM; 360,000 tested, 0.036% active; AID 504651; in the data active = potentiation above about 30%
D1 antag: human D1 dopamine receptor antagonism. 360,000 tested, 3.2% active. AID 504652. activity change, negative = inhibition, % at 10 µM. HEK293 TREx D1 cells, calcium flux, dopamine EC80; stronger effect = lower value; in the data active = activity change below about -30%
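Cells carrying a force-coupled, tetracycline-inducible human D1 receptor report calcium flux. Each well gets a 10 s baseline, compound with 180 s monitoring, then an EC80 dopamine stimulus with a second 180 s kinetic read.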
TRHR enhancer: allosterically enhances the human TRH receptor | P34981 | TRHR cells, fluo-8 calcium fluorescence, EC20 TRH enhancement | enhancement, % at 2 µM | 360,000 tested, 0.66% active; in the data active = enhancement above about 30%
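TRHR-expressing cells loaded with fluo-8 calcium dye were read kinetically (ex 480/em 530) during compound addition, then stimulated with an EC20 of TRH (10 nM final). Enhancement of the Gq-mediated intracellular calcium response was scored.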
Of the large screens only hits and unclear results are named; the others gave an inactive call. Rule as the data show it, unless noted: active = activation above about 30%; inactive = the rest.

COc1ccc2[nH]c(=O)c(CN(Cc3ccccc3)C(=S)NCC3CCCO3)cc2c1 (stereo unspecified)	TRHR enhancer 35.2
O=C(N/N=C\c1ccc2c(c1)OCO2)c1ccco1	none
COC(=O)CC(NS(=O)(=O)c1cccs1)c1ccccc1Cl (stereo unspecified)	none
Cc1c2cnn(CC(=O)NC(C)C)c(=O)c2c(C)n1Cc1ccccc1Cl	D1 antag -31
Cn1c(=O)c2c(nc(SCC(=O)NCc3ccc4c(c3)OCO4)n2Cc2ccccc2)n(C)c1=O	none
COc1ccc(Br)cc1CN(C)CC(O)COc1ccc(Br)cc1 (stereo unspecified)	none (no result: D1 potentiator)
COc1ccc(CC2(CO)CCN(Cc3cnn(-c4ccc(F)cc4)c3)CC2)cc1	D1 ag 47
CCOC(=O)c1ccccc1NC(=O)c1sc2ncn(Cc3cccc(F)c3)c(=O)c2c1C	none
CCOC(=O)Cc1csc(NC(=O)Nc2cccc(Cl)c2)n1	D1 antag -42
CCOc1ccc(CNC(=O)Cn2ncc3c(=O)oc4ccc(C)cc4c32)cc1	none
CN1CCc2nc(NC(=O)c3cccc(S(=O)(=O)N4CCc5ccccc54)c3)sc2C1	none
COc1cc(NC(=O)c2ccc(-n3cnc4cccnc43)cc2)cc(OC)c1	none
COc1ccc(CNC(=O)c2cc3c(=O)n(Cc4ccco4)ccc3nc2C)cc1	D1 antag -35
CCOC(=O)c1cc2c(ccn2C)n1CC(=O)N1CCN(c2ccc(F)cc2)CC1	none
COC(=O)[C@H]1CCCN1C(=O)Nc1cccc(Oc2c(F)c(F)c(F)c(F)c2F)c1	D1 antag -31
Nc1cccc(N2C(=O)c3cccc4c(N)ccc(c34)C2=O)c1	D1 ag 156, TRHR ag 127
Cc1c2cnn(-c3ccccc3)c(=O)c2c(C)n1CC(=O)NCc1ccccc1Br	none
Cc1ccc(-n2nnc3c(=O)n(CC(=O)NCc4ccccc4)cnc32)cc1	none
Cc1[nH]c(C)c(S(=O)(=O)N(Cc2ccccc2)C(C)C)c1C(=O)N1CCCC1	D1 antag -34.4
CCc1cc2c(-c3ccccc3)cc(=O)oc2c2c1OCN(Cc1ccc(F)cc1)C2	none
CC(=O)Nc1ccc(Nc2c3c4c(cccc4n(C)c2=O)C(=O)c2ccccc2-3)cc1	none
COc1ccc(CC(=O)N2CCN=C2SC)cc1	D1 antag -79.0 (no result: D1 potentiator)
N#CC1=C(S)N(c2ccccc2)C(c2ccc(-c3ccc(Cl)c(Cl)c3)o2)NC1=O (stereo unspecified)	D1 ag 62.5
COc1ccc(OCC2NCCc3cc(OC)c(OC)cc32)cc1 (stereo unspecified)	none
CN(C(=O)c1cccc(N2C(=O)C3CC=CCC3C2=O)c1)C1CCCCC1 (stereo unspecified)	D1 antag -30
N#Cc1cc(N)c(Nc2ccccc2)cc1C#N	D1 antag -41
CC1C(=O)CCC1(C(=O)O)c1ccccc1 (stereo unspecified)	TRHR enhancer 33
O=C(Nc1ccc2nc3n(c(=O)c2c1)CCCCC3)c1cc([N+](=O)[O-])ccc1F	none
O=C(CSc1nc2ccccc2c(=O)n1-c1ccc(F)c(Cl)c1)Nc1cccc(S(=O)(=O)N2CCOCC2)c1	none
CCOC(=O)C1=C(N)Oc2c(c(=O)[nH]c3ccccc23)C1c1ccccc1 (stereo unspecified)	D1 antag -87
CCNS(=O)(=O)c1ccc(NC(=O)Nc2ccccc2OC)cc1	none
O=C(Cc1c(F)cccc1Cl)NCc1cccnc1	none
O=C(NCC1CCN(Cc2cccc(Cl)c2)CC1)Nc1ccc(Cl)cc1	D1 ag 31, D1 antag -73
O=C(COC(=O)c1ccccc1O)NCCCc1ccccc1	D1 antag -34
Cc1ccc(S(=O)(=O)c2nc(NCCN(C)C)sc2Cl)cc1	D1 antag -37
Cc1cc(S(=O)(=O)C(CNC(=O)c2ccc(OC(C)C)cc2)c2cccs2)ccc1F (stereo unspecified)	D1 antag -74
CCNc1oc(/C=C/c2ccc(OCC)cc2)nc1C#N	none
Cc1ccc2nc3n(c(=O)c2c1)-c1cc(Cl)ccc1C(=O)NC3Cc1ccccc1 (stereo unspecified)	D1 antag -38
O=C(O)c1cccc(NC(=O)c2cccc(S(=O)(=O)Nc3cccc([N+](=O)[O-])c3)c2)c1	none
Cc1cc(/C=N/n2cnnc2)c(C)n1-c1ccc(Cl)cc1Cl	D1 antag -35
CCOc1cc(/C=N/NC(=O)C2CC2)ccc1OC(C)C	none
Cc1ccc(C)c2[nH]c(=O)c(CN(CC3CCCO3)C(=S)NCc3ccco3)cc12 (stereo unspecified)	none
O=C(CSc1cn(CC(=O)N2CCCC2)c2ccccc12)Nc1cc(C(F)(F)F)ccc1Cl	none
COc1cc(/C=C(\C#N)C(=O)c2c[nH]c3ccccc23)cc(OC)c1O	D1 ag 45.2
O=C(CSc1n[nH]c(-c2cccs2)n1)N1CCN(S(=O)(=O)c2ccccc2)CC1	D1 antag -59
CC(=O)Nc1cccc(C(=O)OCC(=O)NC(=O)Cc2ccccc2)c1	D1 antag -33
CCOc1ccc(-c2csc(NC(=O)C3CCCO3)n2)cc1 (stereo unspecified)	D1 antag -54
CC(C)Oc1ccc(CNC(=O)c2cnc3sc(N4CCCCC4)nn3c2=O)cc1	none
CC(/C=N/NC(=O)c1ccncc1)=C\c1ccccc1	none
NC(=O)CC(NC(=O)Cc1cccc2ccccc12)c1ccc(NCc2ccccc2)c([N+](=O)[O-])c1 (stereo unspecified)	D1 antag -31
COc1ccc(C(=O)NCC(c2cccnc2)N2CCc3ccccc3C2)cc1OC (stereo unspecified)	none
CCOC(=O)c1ccc(COC(=O)CNS(=O)(=O)c2ccccc2)cc1	D1 antag -33
CC(=O)Nc1cccc(C(=O)OCC(=O)NC(=O)c2ccccc2)c1	none
C=C(C)C(=O)Nc1cccc(C2=NOC3(C2)C[C@@H](C(N)=O)N(C(=O)c2cc([N+](=O)[O-])cc([N+](=O)[O-])c2)C3)c1 (stereo partly specified)	none
COc1ccc(CCNC(=O)Cc2ccc([N+](=O)[O-])cc2)cc1OC	none
O=C(N/N=C/c1cccnc1)c1ccc2c(c1)OCO2	D1 antag -34.6
COc1cc(C2C(C#N)=C(C)NC3=C2C(=O)c2ccccc23)cc(OC)c1OC (stereo unspecified)	D1 antag -53
CCOc1ccccc1CNC(=O)c1ccc(Cn2c(SCc3ccccc3)nc3cccnc32)cc1	none
Cn1c2c(c(=O)n(C)c1=O)C(c1cccc(O)c1)CC(=O)N2 (stereo unspecified)	none
CCCCNc1c2c3c(cccc3n(C)c1=O)C(=O)c1ccccc1-2	D1 ag 326.2, TRHR ag 94.4, D1 antag -46.7
